RGS4 inhibitor: inhibitors of human regulator of G protein signaling 4. Potency, µM (titrated, usually from 114 µM), inactives show at the top dose activity change, negative = inhibition, actives largely listed as inhibitors. Transcreener GDP fluorescence polarization, RGS4-accelerated GTP hydrolysis. 390,000 tested, 0.039% active. AID 504845. P49798; note: potency is the fitted concentration of half-maximal effect; nearly all actives have a fitted effect of over 75% in size
Target sequence (P49798 whole entry, looked up): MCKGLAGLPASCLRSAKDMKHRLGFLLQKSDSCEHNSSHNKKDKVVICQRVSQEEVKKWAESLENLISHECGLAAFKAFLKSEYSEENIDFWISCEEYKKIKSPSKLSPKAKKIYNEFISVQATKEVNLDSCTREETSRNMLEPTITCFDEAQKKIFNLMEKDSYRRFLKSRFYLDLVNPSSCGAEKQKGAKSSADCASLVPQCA
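MLSMR compounds (23 nl, pin-transferred) preincubated 10 min at room temperature with a 500nM (2x) first reagent, then RGS4 at 900nM (2x) plus Transcreener GDP mix added; fluorescence polarization (620/688 nm) read before and after 90 min at 30 °C.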
USP2a inh: blocks human ubiquitin-specific protease USP2a; USP2 core, Ub-CHOP2 coupled fluorogenic reporter, 485/531; O75604; 330,000 tested, 0.01% active; Potency, µM (doses to about 38.3 µM), for inactives: at the highest dose activity change, negative = inhibition, most hits filed as inhibitors;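 note: potency is the fitted concentration of half-maximal effect; plate controls were DMSO wells for no effect and full inhibition by NEM control for full effect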
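Cell-free coupled assay: 10nM USP2 core preincubated 30min RT with compound in Tris-HCl pH 8.0/CaCl2/CHAPS buffer, then 25nM Ub-CHOP2 and 25nM reporter substrate; fluorescence (Ex 485/Em 531) read after 60min RT, normalized to NEM inhibition, concentration-response curves fitted.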
PI4K2A inh: blocks human PI4K2A kinase activity; 420,000 tested, 0.13% active; activity change, negative = inhibition, % at 76.9 µM; Q9BTU6; purified PI4K2A, ADP-Glo luminescence, 1 h; active compounds read low; in the data active = activity change below about -50%; inconclusive = mostly about -30% to -49%;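 note: -100% = wells without enzyme as full effect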
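ADP-Glo luminescence measured ADP generated by PI4K2A enzyme (4 ug/mL before mixing) with 1.2 mM PI substrate (pre-mix) and 300 microM ATP (pre-mix). Tris pH7.5 buffer with MgCl2, Triton X-100; 1 h reaction at ambient temperature.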
Eya2 inh: inhibitors of human Eya2 phosphatase activity | recombinant Eya2, OMFP fluorescence dephosphorylation (OMFP is methylfluorescein phosphate) | Potency, µM (titrated, usually from 76.9 µM), inactives show top-dose activity, negative = inhibition, actives largely listed as inhibitors | 330,000 tested, 0.006% active | AID 488837; note: potency is the fitted concentration of half-maximal effect
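Eya2 (0.2 uM) preincubated 10 min at ambient with compound, then OMFP substrate added at 50 uM; 10 min reaction in 50 mM HEPES pH 7.5, 50 mM NaCl, 5 uM MgCl2, 0.05% BSA, 1 mM DTT. Fluorescence read at Ex 485/Em 525 nm.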
CtBP-E1A blk: CtBP/E1A binding inhibition; AlphaScreen GST-E1A/His-CtBP binding, 1536-well; active compounds read low; activity change, % (test concentration not listed); 340,000 tested, 0.49% active; in the data active = activity change below about -65%; inconclusive = mostly about -30% to -63%
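Steps: dispense buffer (Tris pH 8.0, NaCl 300 mM, TCEP 1 mM, BSA, Tween 20); add 5X protein mix (GST-E1A, His-CtBP, 125 nM each); pin 23 nL compound; 2 h at 37 °C, dark; add 5X beads (50 ug/mL); 1 h; read.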
Six1-Eya2 blk: blocks human Six1 binding to Eya2; activity change, % (concentration not given with the values); AID 651725; AlphaScreen GST-Six1/His-Eya2 binding, biochemical; active compounds read low; 360,000 tested, 0.56% active; in the data active = activity change below about -65%; inconclusive = mostly about -30% to -63%
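Six1/Eya2 binding was read as AlphaScreen signal after compounds were pinned into GST-Six1 plus His-tagged Eya2 (5X stock 250/500 nM) in pH 8.0 Tris/NaCl/TCEP buffer, beads added, then incubated 1 h, 37 C, dark.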
* marks the source's active call; other numbers are inactive results; i = inactive; u = inconclusive; x = not tested or not shown; ! = not active in a repeat; [ ] = remark or other dose. The list is not random: actives were taken first. Their share in the collection is about 0.72%. Unless noted, calls come from the whole dose curve; as a rule, active = well fitted curve in the direction sought with a large enough effect; inconclusive = small, poorly fitted or top-dose-only effect, or another doubt; inactive = no such curve, though single readings can be large; an effect the other way counts as inactive or inconclusive. Unless noted, % is set by controls: 0 for no effect and ±100 for the full control effect.

SMILES	RGS4 inhibitor	USP2a inh	PI4K2A inh	Eya2 inh	CtBP-E1A blk	Six1-Eya2 blk
COC1=C(Nc2ccc(OC)cc2)C(=O)c2ccccc2C1=O	-26%	-10%	-19	-1%	12	-75*
Oc1cccc2ccc(Nc3ccccn3)nc12	-13%	-6%	-2	20%	-100*	-91*
COc1cc([N+](=O)[O-])cc(/C=N/NC(=O)c2cc(-c3ccccc3)nc3ccccc23)c1O	-10%[56.9 µM]	1%	-3	-9%	-88*	u
COc1ccccc1N1CCN(c2nc3ccccc3n3cnnc23)CC1	-7%	x	-1	x	x	x
O=C(CSc1ccc(-c2ccccn2)nn1)N1CCCc2ccccc21	-7%	2%	2	1%	-66*	-80*
Cc1ccccc1CNC(=O)c1cnc2sc(N3CCC(C)CC3)nn2c1=O	-11%	x	-2	x	x	x
NC(c1csc(Nc2cc(NCc3ccco3)ncn2)n1)c1ccccc1Cl (stereo unspecified)	x	x	-4	x	-80*	u
CCCCC/C=C\C[C@H](O)/C=C/C=C\C/C=C\CCCC(=O)O	i	x	x	x	x	x
COc1ccc(C(=O)NCCNC(=O)c2ccccn2)cc1	-33%	1%	1	4%	0	6
c1ccc(-c2cnnc(-c3ccccn3)n2)cc1	-7%	x	-10	x	-76*	-88*
CCCCC(=O)NC(c1ccc(Cl)cc1Cl)c1ccc2cccnc2c1O (stereo unspecified)	-52%[56.9 µM]	-1%	8	-14%	u	-29
O=C(COc1ccc([N+](=O)[O-])cc1)Nc1nc(-c2ccccn2)cs1	-20%	2%	-4	-4%	-92*	-79*
c1ccc(-c2cn(C[C@H]3CC[C@H](Cn4cc(-c5ccccn5)nn4)O3)nn2)nc1	-7%	1%	6	11%	-90*	-92*
NC(Cc1ccc(F)cc1)c1csc(Nc2ccc(C(=O)NCCCO)cn2)n1 (stereo unspecified)	x	x	-2	x	-72*	-68*
O=C(N/N=C/c1cccnc1)c1cccc(NC(=O)c2cccc(Br)c2)c1	-23%	1%	3	5%	-23	-19
c1ccc(CSc2ccc(-c3ccccn3)nn2)nc1	-8%	0%	-11	1%	-94*	-93*
O=C(CNS(=O)(=O)c1cc2ccccc2s1)N1CCN(c2ccccn2)CC1	x	x	-4	x	x	x
c1cnc(N2CCN(c3ncc4c(n3)CCNC4)CC2)nc1	-30%	x	-1	x	x	x
COc1ccc(C)cc1NC(=O)N1CCC(CN2CCC(C)CC2)CC1	-10%	x	1	x	x	x
COc1cccc(/C=N/NC(=O)c2ccc([N+](=O)[O-])cc2Cl)c1O	-19%	0%	2	2%	-88*	-89*
O=C1/C(=C/c2ccco2)CCc2ccccc21	-21%	1%	-54*	-2%	-5	-1
C(=N\Nc1ccc2nncn2n1)/c1ccccn1	-1%	8%	1	u	u	u
CCOC(=O)c1c(S(=O)(=O)N2CCC(C(=O)N3CCN(c4cc(C)ccc4C)CC3)CC2)c(C)n(C)c1C	-11%	x	-4	x	x	x
Cc1nc2ccccn2c1-c1csc(Nc2cccc(C(=O)O)c2)n1	-22%[56.9 µM]	-9%	2	-7%	-71*	u
O=C(COC(=O)/C=C/c1cccc(Cl)c1)Nc1cccc(S(=O)(=O)NC2=NCCC2)c1	6%	2%	1	-1%	-80*	-15
COc1ccc(CCn2c(N)c(C#N)c3nc4ccccc4nc32)cc1OC	2%	2%	-7	0%	-69*	-65*
CCN(CC)C(=S)SSC(=S)N(CC)CC	1.1µM*!	9%	3	8%	u	u
O=C(CSc1nccn1C1CCCC1)Nc1ccc(C(F)(F)F)cc1	-8%	x	1	x	x	x
N#Cc1c(=O)c2nc(NCCCO)ncc2n2c(=O)c3ccccc3[nH]c12	13%	0%	-7	-19%	u	u
